Many of the other results were omitted from the sample, so hits are more common in it than they were.
EphB4 ephrin blk: EphB4-ephrin-B2 interaction antagonists, primary screen, biochemical, TNYL-RAW peptide probe, fluorescence polarization; EphB4 LBD / TNYL-RAW-Alexa532 peptide; 97,000 tested, 0.15% active; inhibition, % at 7 µM; Ephrin type-B receptor 4 (Homo sapiens), P54760;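 active means inhibition above the screen-wide mean inhibition plus 3 SD, cut at about 15% in these data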
D1 allo mod: D1 CRE-luciferase signal change, two-sided – cell-based, HEK293 D1, dopamine EC30, D1 allosteric modulator project, primary screen; D(1A) dopamine receptor (Homo sapiens), P21728; dopamine EC30 potentiation; actives deviate in either direction; B-score at 10 µM; 58,000 tested, 5.9% active; AID 641, 2007;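 active means luminescence count or its row- and column-corrected plate score outside the 99.7% band of the plate's sample wells, on either side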
DAT uptake mod: changed hDAT dopamine uptake under cocaine IC80, either direction, primary screen, cocaine antagonist project, cell-based, LLC-PK1 hDAT, [14C]-dopamine uptake, MLSMR; Sodium-dependent dopamine transporter (Homo sapiens), Q01959; B-score at 10 µM; 110,000 tested, 1.3% active; LLC-PK1 hDAT cells, [14C]-dopamine uptake with cocaine IC80; actives deviate in either direction; AID 449768, 2010;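 active means Z score or B-score, a plate-position-corrected score, falls beyond the plate's 99.7% confidence bounds, in either direction; inactive means both scores lie inside the 99.7% bounds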
Target sequence (Q01959 whole entry, looked up): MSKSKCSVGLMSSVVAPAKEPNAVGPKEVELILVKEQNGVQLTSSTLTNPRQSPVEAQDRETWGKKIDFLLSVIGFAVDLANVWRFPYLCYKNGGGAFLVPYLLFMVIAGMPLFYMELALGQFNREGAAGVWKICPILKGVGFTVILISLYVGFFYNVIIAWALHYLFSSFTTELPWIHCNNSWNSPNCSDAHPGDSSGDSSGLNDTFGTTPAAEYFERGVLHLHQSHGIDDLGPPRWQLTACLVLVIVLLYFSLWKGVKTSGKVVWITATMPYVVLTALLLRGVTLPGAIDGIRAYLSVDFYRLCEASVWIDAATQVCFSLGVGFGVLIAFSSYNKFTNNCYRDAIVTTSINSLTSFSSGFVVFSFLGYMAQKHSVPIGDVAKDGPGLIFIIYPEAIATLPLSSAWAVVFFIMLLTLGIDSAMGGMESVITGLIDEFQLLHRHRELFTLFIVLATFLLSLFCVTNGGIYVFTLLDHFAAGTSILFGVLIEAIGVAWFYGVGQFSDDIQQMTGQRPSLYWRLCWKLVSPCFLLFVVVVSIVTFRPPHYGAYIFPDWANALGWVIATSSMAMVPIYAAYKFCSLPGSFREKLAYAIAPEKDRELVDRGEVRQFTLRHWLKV
D1 mod confirm: D1 receptor positive allosteric modulators, retest, confirmation, cell-based, HEK293 D1, CRE-luciferase, duplicate; shares compounds with D1 allo mod; dopamine EC30 potentiation; hits give high values; luminescence at 10 µM; 2,200 tested, 88% active;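 active means luminescence in either of two replicates above the same-plate mean plus 3 SD of the low-dose dopamine control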
D1 ag no DA: D1 receptor agonism without dopamine, confirmation, mechanism study for D1 allosteric modulator project, cell-based, HEK293 D1, CRE-luciferase, secondary assay 1 | shares compounds with D1 allo mod | 1,900 tested, 0.8% active | luminescence, no dopamine; hits give high values | luminescence at 10 µM | AID 646, 2007; in the data active means luminescence above about 3900
Isoprot counter: isoproterenol response counter-screen activity for D1 modulators; HEK293 D1 CRE-luciferase, isoproterenol EC30 counter-screen; calls only at 10 µM; AID 647; shares compounds with D1 allo mod; 2,200 tested, 63% active;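 active means luminescence in either replicate above plate mean of wells with a partly effective reference agonist dose plus 3 SD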;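 further: isoproterenol raises cAMP through native beta-adrenoceptor Gs so signal bypasses D1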
Of the large screens only hits and unclear results are named; the others gave an inactive call (follow-up assays come after a bar, where shown).

COC(=O)/C(=C1/Oc2cc3c(cc2S1)OCO3)C(F)(F)F	D1 allo mod 3.4 (no result: EphB4 ephrin blk) | D1 mod confirm 11868 | D1 ag no DA inactive | Isoprot counter inactive
CCCC1(c2ccccc2)NC(=O)N(CC(=O)c2[nH]c(C)c(C(=O)OCC)c2C)C1=O (stereo unspecified)	D1 allo mod 7 | D1 mod confirm 8616 | D1 ag no DA inactive | Isoprot counter active
O=c1oc2ccccc2c(Nc2ccc(O)cc2)c1[N+](=O)[O-]	none (no result: D1 allo mod)
COc1ccc2c(c1)C(=NN)c1cc(OC)ccc1-2	none (no result: D1 allo mod)
CCc1ccc(Nc2ncc3c(n2)CC(c2ccc(OC)cc2)CC3=O)cc1 (stereo unspecified)	none (no result: D1 allo mod)
C=CCn1c(SCc2ccc(Cl)cc2)nc2c1c(=O)[nH]c(=O)n2C	D1 allo mod 2.9 | D1 mod confirm 8180 | D1 ag no DA inactive | Isoprot counter active
N#C/C(C(=O)Oc1ccccc1)=C1/Nc2ccccc2-c2ccccc21	none (no result: D1 allo mod)
CCOc1ccc(-c2noc(CCC(N)=O)n2)cc1OCC	D1 allo mod 11 (no result: EphB4 ephrin blk) | D1 mod confirm 16532 | D1 ag no DA inactive | Isoprot counter active
O=C(c1ccc(COc2ccc(Cl)cc2)o1)N1CCN(Cc2ccc3c(c2)OCO3)CC1	none
COc1ccc(-c2noc(COc3ccc4ccccc4c3Br)n2)cc1OC	D1 allo mod 3.7 | D1 mod confirm 8636 | D1 ag no DA inactive | Isoprot counter inactive
Oc1ccc(N=Nc2n[nH]c(-c3ccc(Cl)cc3)n2)cc1	none (no result: D1 allo mod)
COc1c2occc2cc2ccc(=O)oc12	D1 allo mod 13 | D1 mod confirm 26928 | D1 ag no DA inactive | Isoprot counter active
CCOc1ccc(CC(=O)Nc2c(C(N)=O)oc3ccccc23)cc1OCC	D1 allo mod 4.5 | D1 mod confirm 7352 | D1 ag no DA inactive | Isoprot counter inactive
CCC1(CC)C(=O)C2=C3C1[C@H](C(=O)OC)C=C(C(=O)OC)C[C@H]3[C@H]1C(=O)N(CC(=O)OC)C(=O)[C@H]1[C@H]2C (stereo partly specified)	none (no result: EphB4 ephrin blk, D1 allo mod)
COC(=O)Cn1cnc2c(C#N)c3n(c2c1=O)CCCCC3	none
CCOC(=O)C1CCCN(C(=O)c2cc(Nc3ccc(OC)c(OC)c3)nc3ccccc23)C1 (stereo unspecified)	D1 allo mod 4 | D1 mod confirm 12712 | D1 ag no DA inactive | Isoprot counter active
CCOC(=O)c1c(C2COc3ccccc3O2)csc1NC(=O)c1ccccc1 (stereo unspecified)	none (no result: D1 allo mod)
COc1ccc(-c2noc(CSc3nnc(-c4ccccc4)n3C)n2)cc1	none (no result: D1 allo mod)
O=C(CSc1nc2ccccc2[nH]1)Nc1cc(C(F)(F)F)ccc1N1CCOCC1	D1 allo mod 4 | D1 mod confirm 7804 | Isoprot counter inactive
CC(C)C[C@H]1COCCS(=O)(=O)N1Cc1ccc(Cl)c(Cl)c1	none (no result: EphB4 ephrin blk, D1 allo mod)
O=C(O)c1ccccc1C(=O)N1CCN(c2cccc(Cl)c2)CC1	none (no result: D1 allo mod)
Cc1ccc(-c2noc(COc3ccc4c(c3)OCO4)n2)cc1	none (no result: D1 allo mod)
COc1cc2c3nnc(-c4ccc(F)cc4)c-3cn(Cc3ccccc3)c2cc1OC	none (no result: D1 allo mod)
Cc1ccc(S(=O)(=O)Nc2ccc(=O)n(Cc3ccc(Cl)c(Cl)c3)c2)cc1	none (no result: D1 allo mod)
CCN(CC)c1ccc(Nc2nc(N3CCOCC3)c3ccccc3n2)cc1	none (no result: D1 allo mod)
N#Cc1nc(-c2ccccc2F)oc1N1CCCC1	D1 allo mod 6.39 | D1 mod confirm 11832 | D1 ag no DA inactive | Isoprot counter active
COC(=O)c1ccc(Oc2nc(Nc3ccc(C)c(C)c3)nc(N(C)C)n2)cc1	none (no result: D1 allo mod)
Cc1noc(C)c1COc1cccc(C(=O)OCCOc2ccc(F)cc2)c1	none
CCCc1[nH]nc2c1C1(CCN(C(=O)OCc3ccccc3)CC1)C(C#N)=C(N)O2	D1 allo mod 2.5 | D1 mod confirm 8040 | D1 ag no DA inactive | Isoprot counter active
CCCn1c(SCc2ccccc2)nc2c1c(=O)[nH]c(=O)n2C	none (no result: EphB4 ephrin blk)
O=C(NCCN1CCC(Cc2ccccc2)CC1)C1CCCN(S(=O)(=O)c2cnc[nH]2)C1 (stereo unspecified)	none (no result: DAT uptake mod)
Nc1nnc(Cc2ccc(Cl)cc2)s1	none
c1ccc(-c2csc3ncn4cnnc4c23)cc1	D1 allo mod 18 | D1 mod confirm 18512 | D1 ag no DA inactive | Isoprot counter active
COc1nnc(-c2ccc(N3CCCCC3)c(N)c2)c2ccccc12	none
Cc1noc(C)c1CSc1nc2ccccc2c(=O)n1-c1ccc(F)cc1F	none (no result: D1 allo mod, DAT uptake mod)
c1cncc(-c2nc(NCc3ccco3)c3ccccc3n2)c1	D1 allo mod 7.3 | D1 mod confirm 11656 | Isoprot counter active
COc1ccc(C(=O)OCCN2C(=O)c3ccccc3C2=O)cc1	none
COc1ccc(/C=N/c2oc(-c3ccccc3)cc2C#N)cc1OC	none (no result: D1 allo mod)
COc1ccc(Cn2c(=O)n(Cc3ccco3)c(=N)c3c4c(sc32)COC(C)(C)C4)cc1	D1 allo mod 21 (no result: EphB4 ephrin blk) | D1 mod confirm 22180 | D1 ag no DA inactive | Isoprot counter active
O=C(Nc1nc2n(n1)C(c1ccccc1)C=C(c1ccccc1)N2)c1ccco1 (stereo unspecified)	D1 allo mod 2.9 | D1 mod confirm 11140 | D1 ag no DA inactive | Isoprot counter active
CC(=O)Nc1ccc(Oc2cc(C#N)c(C#N)cc2N2CCCCCC2)cc1	D1 allo mod 4.9 | D1 mod confirm 8364 | D1 ag no DA inactive | Isoprot counter active
NS(=O)(=O)c1ccc(CCNC(=O)CSc2ccccc2)cc1	none (no result: D1 allo mod)
O=C(CCSc1ccccc1)Nc1ccc(OCc2ccccc2)cc1	none (no result: D1 allo mod)
C=C(C)C(=O)Nc1cccc(C2=NOC3(C2)C[C@H](C(N)=O)N(C(=O)/C=C/C)C3)c1 (stereo partly specified)	none (no result: EphB4 ephrin blk, D1 allo mod)
CCOC(=O)c1cc2c(=O)n3ccccc3nc2n(CCCOC)c1=NC(=O)C(C)(C)C	D1 allo mod 4.8 | D1 mod confirm 7076 | D1 ag no DA inactive | Isoprot counter inactive
N#CC1=C(N)C(C#N)(C#N)C(c2ccc[nH]2)C2CCCC=C12 (stereo unspecified)	D1 allo mod 2.8 | D1 mod confirm inactive | D1 ag no DA inactive | Isoprot counter inactive
COc1ccc(NC(=O)CCC(=O)Nc2nnc(C(F)(F)F)s2)c(OC)c1	none (no result: D1 allo mod)
O=C(CSc1nnc(-c2ccc(Cl)s2)o1)N1CCc2ccccc21	none
COc1ccc(N(CC(=O)Nc2ccccc2C(=O)NCCc2ccccc2)S(C)(=O)=O)cc1OC	none (no result: D1 allo mod)
Cn1c(-c2ccc[nH]c2=O)nc2cc(Cl)ccc21	none (no result: D1 allo mod)
CCOC(=O)c1oc2ccccc2c1NC(=O)COc1cccc(OC)c1	none (no result: D1 allo mod)

Bioassay records as filed in PubChem BioAssay.
